{"source": "PubChem BioAssay (EPA / NIEHS)", "note": "Inconclusive results are not listed. Active and inactive are the calls of the source. How the source made its calls: active means hit-call score of the fitted dose curve at least 0.9, where 1 is the maximum; inconclusive means response in the unintended direction; inactive means score below 0.9."}
{"read-out": "Cytochrome P450 2B6 (Homo sapiens) (UniProt P20813)", "assay": "CLD_CYP2B6_24hr: CellzDirect (CLD) Gene Expression Assay for xenobiotic metabolism (CYP2B6) at 24 hours (AID 2283686)", "description": "CLD_24hr is a cell-based, multiplexed-readout assay that uses hepatocyte, a human liver primary cell, with measurements taken at 24 hours after chemical dosing in a 96-well plate.CLD_CYP2B6_24hr is one of 16 assay component(s) measured or calculated from the CLD_24hr assay. It is designed to make measurements of mRNA induction, a form of inducible reporter, as detected with chemiluminescence signals by Quantitative Nuclease Protection Assay (qNPA) technology.Data from the assay component CLD_CYP2B6_24hr was analyzed at the endpoint, CLD_CYP2B6_24hr, in the positive analysis fitting direction relative to DMSO as the negative control and baseline of activity. Using a type of inducible reporter, gain-of-signal activity can be used to understand changes in the reporter gene as they relate to the gene CYP2B6. Furthermore, this assay endpoint can be referred to as a primary readout. To generalize the intended target to other relatable targets, this assay endpoint is annotated to the cyp intended target family, where subfamily is xenobiotic metabolism.\nHuman hepatocyte cultures were treated daily for two consecutive days with fresh dosing solutions containing appropriate concentrations of the 320 ToxCast chemicals (chemical identities were blinded to CellzDirect and other ToxCast collaborators), vehicle control (0.2% DMSO), and positive control inducers as summarized in Table 1. Due to the large number of treatment groups and chemicals examined, the ToxCast chemicals were divided into two groups (spanning two independent cultures of hepatocytes from separate donor preparations (Hu778: ToxCast plates 1 and 2; Hu776: ToxCast plates 3 and 4). Each preparation of human hepatocyte cultures was treated with respective vehicle control, medium only control, set of six positive controls/reference chemicals for the five hepatic receptor pathways, and a subset of eight of the ToxCast chemicals (indoxacarb, pyrithiobac-sodium, norflurazon, cyhalofop-butyl, methomyl, thiram, acetochlor, and propiconazole). These replicate data, coupled with internal replicates designed within the blinded ToxCast chemical library, provided additional data to evaluate interindividual differences between hepatocyte preparations and their potential impact on chemical profiles.Cell morphology and integrity were evaluated using phase-contrast microscopy as an indicator of hepatocyte cell health (Tyson & Green, 1987). Cultures for each treatment group (i.e., media, vehicle [0.2% DMSO], positive control inducers [multiple concentrations], and the ToxCast chemicals [multiple concentrations]) were observed and cell morphology was assessed relative to vehicle control cultures at each harvest time point (0, 6, 24, or 48 h). […] Images were evaluated at the conclusion of the study to assess changes in cell integrity and account for the effects of chemical exposure on uncharacteristic changes in concentration-dependent gene expression profiles. The results from these determinations of apparent cytotoxicity were annotated (yes/no) alongside the corresponding qNPA data for reference.At the conclusion of each treatment period, hepatocyte cultures (96-well) were washed with 1 volume of HBSS, lysed by addition of 25 ul ArrayPlate lysis buffer (HTG, Tucson, AZ), and 70 ul/well of Denaturation Oil, denatured by incubation at 95C for 10 min, and frozen at approximately -70C until analysis by nuclease protection assay (qNPA) (Roberts et al., 2007). For qNPA analysis, cell lysates were thawed at 50C for approximately 30 min, qNPA probes were added, and samples were incubated at 95C for 10 min to begin the detection process by denaturing the target RNA, dissociating the duplexes and secondary structure hybridization. At the conclusion of the hybridization period, S1 nuclease reagent was added to each sample to digest all nonprotected nucleotides at 50C for 60-90 min. […]"}
{"compound": "CCC(CC)Nc1c([N+](=O)[O-])cc(C)c(C)c1[N+](=O)[O-]", "AC50": "11.4 µM (active)"}
{"compound": "CCCCSP(=O)(SCCCC)SCCCC", "AC50": "1.9 µM (active)"}
{"compound": "N#CSCSC#N", "outcome": "inactive"}
{"compound": "Cc1ccn2nc(S(=O)(=O)Nc3c(F)cccc3F)nc2n1", "outcome": "inactive"}
{"compound": "Nc1c(Cl)cc([N+](=O)[O-])cc1Cl", "AC50": "33.7 µM (active)"}
{"compound": "CN(C)[C@@H]1C(=O)C(C(N)=O)=C(O)[C@@]2(O)C(=O)C3=C(O)c4c(O)cccc4[C@@](C)(O)[C@H]3[C@H](O)[C@@H]12", "outcome": "inactive"}
{"compound": "O=[N+]([O-])c1cc(C(F)(F)F)c(Cl)c([N+](=O)[O-])c1Nc1ncc(C(F)(F)F)cc1Cl", "outcome": "inactive"}
{"compound": "CNC(=O)ON=C(SC)C(=O)N(C)C", "outcome": "inactive"}
{"compound": "CCCCOC(=O)[C@@H](C)Oc1ccc(Oc2ccc(C#N)cc2F)cc1", "outcome": "inactive"}
{"compound": "C#CC(C)(C)NC(=O)c1cc(Cl)cc(Cl)c1", "outcome": "inactive"}
{"compound": "CCCOCC(=Nc1ccc(Cl)cc1C(F)(F)F)n1ccnc1", "outcome": "inactive"}
{"compound": "COc1ccc(C(=CC(=O)N2CCOCC2)c2ccc(Cl)cc2)cc1OC", "AC50": "3.59 µM (active)"}
{"compound": "CCOP(=S)(Oc1cnc(C(C)(C)C)nc1)OC(C)C", "note": "(stereo not given)", "AC50": "2.05 µM (active)"}
{"compound": "S=C1NCCN1", "outcome": "inactive"}
{"compound": "CCOP(=O)(OCC)Oc1cc(C)nc(C(C)C)n1", "AC50": "20 µM (active)"}
{"compound": "CC(=NC#N)N(C)Cc1ccc(Cl)nc1", "outcome": "inactive"}
{"compound": "C#CCC1=C(C)C(OC(=O)C2C(C=C(C)C)C2(C)C)CC1=O", "note": "(stereo not given)", "AC50": "4.23 µM (active)"}
{"compound": "COP(=O)(NC(C)=O)SC", "note": "(stereo not given)", "outcome": "inactive"}
{"compound": "COc1cc(OC)nc(Sc2cccc(Cl)c2C(=O)O)n1", "outcome": "inactive"}
{"compound": "C[Si](Cn1cncn1)(c1ccc(F)cc1)c1ccc(F)cc1", "AC50": "0.179 µM (active)"}
{"compound": "CON=C(C(=O)OC)c1ccccc1CON=C(C)c1cccc(C(F)(F)F)c1", "AC50": "20 µM (active)"}
{"compound": "Nc1nc(N)nc(NC2CC2)n1", "outcome": "inactive"}
{"compound": "COP(=O)(OC)OC(Br)C(Cl)(Cl)Br", "note": "(stereo not given)", "outcome": "inactive"}
{"compound": "CCC(=NOC/C=C/Cl)C1=C(O)CC(C2CCOCC2)CC1=O", "note": "(stereo not given)", "outcome": "inactive"}
{"compound": "CCOP(=S)(OCC)Oc1ccc2c(C)c(Cl)c(=O)oc2c1", "AC50": "1.28 µM (active)"}
{"compound": "CCOC(=O)CC(SP(=O)(OC)OC)C(=O)OCC", "note": "(stereo not given)", "AC50": "20 µM (active)"}
{"compound": "CN(C)NC(=O)CCC(=O)O", "outcome": "inactive"}
{"compound": "CCCOc1nn(C(=O)NS(=O)(=O)c2ccccc2C(=O)OC)c(=O)n1C", "outcome": "inactive"}
{"compound": "CC[C@H](C)[C@H]1O[C@]2(C=C[C@@H]1C)C[C@@H]1C[C@@H](C/C=C(\\C)[C@@H](O[C@H]3C[C@H](OC)[C@@H](O[C@H]4C[C@H](OC)[C@@H](NC)[C@H](C)O4)[C@H](C)O3)[C@@H](C)/C=C/C=C3\\CO[C@@H]4[C@H](O)C(C)=C[C@@H](C(=O)O1)[C@]34O)O2", "outcome": "inactive"}
{"compound": "CCOP(=O)(SC(C)CC)N1CCSC1=O", "note": "(stereo not given)", "AC50": "3.26 µM (active)"}
{"compound": "CNC(=O)ON=C(C)SC", "outcome": "inactive"}
{"compound": "CC(C)[C@H](C(=O)O[C@H](C#N)c1cccc(Oc2ccccc2)c1)c1ccc(Cl)cc1", "outcome": "inactive"}
{"compound": "CCOC(=O)COc1cc(-c2nn(C)c(OC(F)F)c2Cl)c(F)cc1Cl", "AC50": "20 µM (active)"}
{"compound": "CC(COc1ccc(Oc2ccccc2)cc1)Oc1ccccn1", "note": "(stereo not given)", "AC50": "3.97 µM (active)"}
{"compound": "CCCSP(=O)(OCC)Oc1ccc(Br)cc1Cl", "note": "(stereo not given)", "AC50": "6.22 µM (active)"}
{"compound": "Cc1nn(-c2cc(NS(C)(=O)=O)c(Cl)cc2Cl)c(=O)n1C(F)F", "AC50": "4.18 µM (active)"}
{"compound": "O=C(O)c1cc(Oc2ccc(C(F)(F)F)cc2Cl)ccc1[N+](=O)[O-]", "outcome": "inactive"}
{"compound": "CCOP(=S)(OCC)Oc1ccc([N+](=O)[O-])cc1", "AC50": "0.828 µM (active)"}
{"compound": "CCc1cccc(C)c1N(C(=O)CCl)C(C)COC", "note": "(stereo not given)", "AC50": "1.61 µM (active)"}
{"compound": "CSc1nnc(C(C)(C)C)c(=O)n1N", "AC50": "20 µM (active)"}
